# FBW7 act: activators of human E3 ligase FBW7; AlphaScreen FBW7–phospho-cyclin E peptide binding, activator screen; AID 1259310; 650,000 compounds, 0.13% hits; Q969H0; normalized activity (activation), % at 26.1 µM; in the data active = normalized activity above about 1.9%;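 note: purified mutant Fbw7 with reduced substrate affinity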
# TEAD-YAP inh: TEAD-YAP interaction inhibition | HEK-TIYL cells, TEAD-Gal4/YAP UAS-luciferase luminescence | inhibition, % at 9.12 µM | 640,000 compounds, 1.4% hits; in the data active = inhibition above about 32%;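 note: 0% = median of test compound wells and 100% = reference inhibitor wells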
# GPR151 activ: activates the human receptor GPR151; 650,000 compounds, 1% hits; AID 1508602; PathHunter beta-arrestin GPR151 cells, luminescence; activation, % at 11.2 µM; Q8TDV0; in the data active = activation above about 4.9%;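 note: 0% = median of compound wells and 100% = cells with positive control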
# Target sequence (Q8TDV0 whole entry, looked up): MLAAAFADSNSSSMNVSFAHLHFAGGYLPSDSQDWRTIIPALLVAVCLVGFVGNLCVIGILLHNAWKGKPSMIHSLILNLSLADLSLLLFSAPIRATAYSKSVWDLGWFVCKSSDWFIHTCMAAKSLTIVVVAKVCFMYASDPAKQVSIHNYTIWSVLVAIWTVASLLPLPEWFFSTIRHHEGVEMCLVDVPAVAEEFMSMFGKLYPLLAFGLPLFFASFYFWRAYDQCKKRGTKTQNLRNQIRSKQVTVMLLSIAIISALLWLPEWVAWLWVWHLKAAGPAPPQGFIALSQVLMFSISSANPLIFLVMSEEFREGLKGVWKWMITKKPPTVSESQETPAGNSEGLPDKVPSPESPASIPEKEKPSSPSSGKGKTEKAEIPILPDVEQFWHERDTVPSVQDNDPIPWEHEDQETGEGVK
# MITF inh: blocks human microphthalmia-associated transcription factor; inhibition, % at 2.6 µM; 650,000 compounds, 0.91% hits; AlphaScreen MITF homodimerization, bead proximity signal; AID 1259374; O75030; in the data active = inhibition above about 50%;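 note: 0% = vehicle wells with protein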
# MITF inh conf: confirmation of human MITF inhibitors. 4,700 compounds, 16% hits. inhibition, % at 2.6 µM. AID 1259372. AlphaScreen MITF homodimerization, biotin/His-MITF beads. shares compounds with MITF inh;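 active = inhibition above a cutoff derived from the DMSO control wells, cut at about 28% in these data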;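 note: 0% = MITF dimer wells with DMSO only; inhibitors lower the bead chemiluminescence by keeping MITF from dimerizing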
# AlphaScreen DR: AlphaScreen optical interference, dose response counter-screen. shares compounds with MITF inh. AlphaScreen optical interference counterscreen, cell-free. IC50, µM. 480 compounds, 6% hits. AID 1259373; call rule not given here
# AlphaScreen intf2: optically interferes with AlphaScreen signal | LysRS AlphaScreen counterscreen, signal interference, triplicate | AID 1259376 | inhibition, % at 2.6 µM | shares compounds with MITF inh | 4,700 compounds, 7.6% hits;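 active = inhibition above a cutoff derived from the DMSO control wells, cut at about 30% in these data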
# GPR151 conf act: human GPR151 activation, confirmation screen; activation, % at 11.2 µM; 6,700 tested, under 10 active; shares compounds with GPR151 activ; GPR151 PathHunter beta-arrestin cells, luminescence, 90 min; % of EA-reagent control over plate median;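 active = mean percent activation across replicates above the confirmation screen cutoff of 4.91%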
# GPR119 counter: activates human GPR119 in a GPR151 counter-screen | shares compounds with GPR151 activ | GPR119 PathHunter beta-arrestin cells, luminescence, 90 min; 0 = compound-well median, 100 = enzyme-acceptor control | activation, % at 11.2 µM | 6,700 compounds, 0.3% hits;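 active = mean percent activation in the counterscreen above 29.09%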;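 note: counterscreen on off-target GPR119 to flag nonselective hits from the GPR151 activator screen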
# Numbers without * were called inactive; nt = not tested or not shown; ! = repeats disagree. Hits are enriched below; roughly 3.4% of the tested compounds scored in any of these assays.
SMILES,FBW7 act,TEAD-YAP inh,GPR151 activ,MITF inh,MITF inh conf,AlphaScreen intf2,GPR151 conf act,GPR119 counter,others
Cc1c(N=Nc2c(O)[nH]c(=S)[nH]c2=O)c(=O)n(-c2ccccc2)n1C,0,-9,15*,92*,36*,100*,1,4,
Cc1[nH]c2ccccc2c1CCNCc1ccc(F)cc1F,0,-10,-1,40,nt,nt,nt,nt,
Cc1cc(OCC(=O)c2ccccc2)c2c3c(c(=O)oc2c1)CCCC3,0,7,-1,21,nt,nt,nt,nt,
CSc1ccc(CN2CCN(Cc3ccc(F)cc3)CC2)cc1,0,10,5.2*,78*,3,0,0,-5,
O=c1c2ccccc2nc(-c2ccccc2)n1-c1ccccc1O,0,12,0,68*,32*,-6,nt,nt,AlphaScreen DR=>6.5
CN1CC=C(c2noc(CCC(=O)N3CCN(c4ncccn4)CC3)n2)CC1,1,-9,-1,17,nt,nt,nt,nt,
CC(C)CCCn1c(O)c(/C=C2\C=CC=N2)c(=O)[nH]c1=O,0,28,1,1,nt,nt,nt,nt,
COc1cccc(CN2CCN(c3ccc(C(C)=O)cc3)CC2)c1,0,-6,0,64*,9,3,nt,nt,
COc1cccc(N2CCN(Cc3ccccc3[N+](=O)[O-])CC2)c1,0,6,-1,41,nt,nt,nt,nt,
CCC(C)N1CCN(Cc2cccc(F)c2)CC1 (stereo unspecified),0,4,0,-1,nt,nt,nt,nt,
COc1ccc(CN2CCN(Cc3ccc(Br)cc3)CC2)cc1,0,9,0,85*,-2,14,nt,nt,
CSc1ccc(CN2CCN(Cc3ccccc3)CC2)cc1,-1,5,1,54*,8,2,nt,nt,
CC1=C(c2ccccn2)Oc2ccccc2O1,0,2,0,26,nt,nt,nt,nt,
CCCCC/C=C\C/C=C\C/C=C\C/C=C\CCCC(=O)NCCOP(=O)(O)O,nt,nt,1,-2,nt,nt,nt,nt,
CCC(C)N1CCN(Cc2cc(OC)ccc2OC)CC1 (stereo unspecified),0,-7,1,57*,-2,3,nt,nt,
CCc1ccc(CN2CCN(Cc3ccc(F)cc3)CC2)cc1,0,-6,0,57*,0,-4,nt,nt,
COC(=O)C1SC2(C(F)(F)F)CC1(O)c1c(c(OC)c3occc3c1OC)O2 (stereo unspecified),0,-1,-1,-3,nt,nt,nt,nt,
CN1CCN(Cc2ccc(C(F)(F)F)cc2)CC1,0,1,0,56*,0,3,nt,nt,
COc1cc(C)c(CN2CCN(CCO)CC2)cc1C,0,2,1,51*,2,5,nt,nt,
Cc1ccccc1NC(=O)C1C(C)(C)C1(C)C,0,6,9.3*,0,nt,nt,0,7,
CC(C)CN1CCN(Cc2cc(F)ccc2F)CC1CCO (stereo unspecified),0,-6,1,5,nt,nt,nt,nt,
COc1ccc(N2CCN(Cc3cccc(OC)c3)CC2)cc1,0,5,1,34,nt,nt,nt,nt,
Cc1nc(C)n(-c2ccc(Nc3cc(-c4cn[nH]c4)ccn3)cc2)n1 (tested in a mixture with another compound),0,-1,0,9,nt,nt,nt,nt,
CCOC(=O)c1c(CN2CCC(C(=O)OCC)(c3ccccc3)CC2)n(-c2ccccc2)c2cc(Br)c(OC)cc12,0,-4,1,-3,nt,nt,nt,nt,
COc1cc(N2CCNCC2)ccc1[N+](=O)[O-],0,2,1,-7,nt,nt,nt,nt,
SMILES,FBW7 act,TEAD-YAP inh,GPR151 activ,MITF inh,MITF inh conf,AlphaScreen intf2,GPR151 conf act,GPR119 counter,others
CCN1CCN(Cc2ccc(OC)c(Br)c2)CC1,0,-9,0,-7,nt,nt,nt,nt,
C=C(C)[C@@H]1C2C(=O)O[C@H]1[C@H]1OC(=O)[C@@]34OC3C[C@]2(O)[C@@]14C (stereo partly specified),0,5,7.9*!,18,nt,nt,0,-10,
COc1ccc(CC(=O)N2CCN(Cc3nc(-c4ccc(Cl)cc4)cs3)CC2)cc1OC,1,61*,15*,8,nt,nt,0,4,
O=C(N1CCCc2ccccc21)C(Cl)(Cl)Cl,0,15,0,-18,nt,nt,nt,nt,
CCOC(=O)C1C2NC(=S)N(c3ccccc3)C1(C)Oc1cc(OC)ccc12 (stereo unspecified),-1,-8,-1,53*,47*,30,nt,nt,AlphaScreen DR=>6.4
O=C(Cc1ccsc1)N1CCCC(N2CCOCC2)C1 (stereo unspecified),0,-2,5.8*,11,nt,nt,0,4,
CSc1ccc(CN2CCN(Cc3ccc(Cl)cc3)CC2)cc1,0,7,2,80*,11,16,nt,nt,
CCc1ccccc1N(C)C(=O)CCc1nc(C2=CCN(C)CC2)no1,0,-13,0,10,nt,nt,nt,nt,
COc1ccc(Cl)cc1C(=O)C1CCCN(Cc2cccc(C)n2)C1 (stereo unspecified),0,2,3,8,nt,nt,nt,nt,
CN1CCN(c2cc(=O)n(C)c(=O)[nH]2)CC1,0,-7,2,-3,nt,nt,nt,nt,
CN1CCN(C(=O)Cc2ccc(NC3=NC4CS(=O)(=O)CC4S3)cc2)CC1 (stereo unspecified),2.6*,-23,0,21,nt,nt,nt,nt,
COc1cccc(N2CCN(Cc3ccc([N+](=O)[O-])cc3)CC2)c1,0,9,-1,57*,3,3,nt,nt,
Cn1cccc1CN1CCN(C(=O)COc2ccccc2)CC1,1,-14,-1,53*,6,17,nt,nt,
CC(=O)Nc1ccc(S(=O)(=O)N2CC3CC(C2)c2cccc(=O)n2C3)cc1 (stereo unspecified),0,-8,1,-10,nt,nt,nt,nt,
Fc1cccc(CN2CCN(Cc3ccccc3F)CC2)c1,0,-1,0,70*,7,-6,nt,nt,
CN1CCN(Cc2ccccc2O)CC1,0,18,2,1,nt,nt,nt,nt,
COc1cccc(C(c2c(O)[nH]c(=O)[nH]c2=O)N2CCCC(C)C2)c1OC (stereo unspecified),0,4,19*,17,nt,nt,0,8,
C=CCOC(=O)C1=C(C)OC(N)=C(C(=O)OCc2ccccc2)C12C(=O)Nc1ccccc12 (stereo unspecified),0,8,6.3*,20,nt,nt,1,3,
COc1ccc(CN2CCN(CC(C)(C)C)CC2CCO)cc1C (stereo unspecified),0,8,-1,-2,nt,nt,nt,nt,
CN1CCN(c2ccc([N+](=O)[O-])cc2C=O)CC1,0,1,5.9*,13,nt,nt,1,7,
COc1ccc(CN2CCN(CCO)CC2)cc1Br,0,-2,-1,77*,5,-2,nt,nt,
Cc1ccc(C2SCC(=O)Nc3c2c(C)nn3C2CCOC(C)(C)C2)cc1 (stereo unspecified),0,11,0,10,nt,nt,nt,nt,

# Screens deposited in PubChem by The Scripps Research Institute Molecular Screening Center.
